Compounds with a hit are over-represented: about 0.71% of the library has one in this group of screens.
USP1 inh: Inhibitors of USP1/UAF1: Primary Screen; recombinant USP1/UAF1, Ub-Rhodamine cleavage fluorescence; Potency, µM (doses to about 57.1 µM), without a hit: at the highest dose activity change, negative = inhibition, hits mostly inhibitors; 390,000 compounds, 0.23% hits; further: potency means the concentration at half of the fitted maximal effect; nearly all actives have a fitted effect of over 60% in size
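In this screen, compounds sit with the deubiquitinase complex (1nM) for 15 min at room temperature before Ub-Rho is added at 150nM final. Fluorescence rise is then followed for 6 reads every 60 seconds.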
USP2a inh: qHTS Assay for Inhibitors of Ubiquitin-specific Protease USP2a Using CHOP2 as the Reporter; Ubiquitin carboxyl-terminal hydrolase 2 (Homo sapiens), O75604; 330,000 compounds, 0.01% hits; USP2 core, Ub-CHOP2 coupled fluorogenic reporter, 485/531; Potency, µM (top dose mostly 38.3 µM), for the others: at the top dose activity change, negative = inhibition, usual class: inhibitors; AID 463254, 2010;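 further: potency means the concentration at half of the fitted maximal effect; plate controls were DMSO wells for no effect and full inhibition by NEM control for full effect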
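Deubiquitinase activity read as fluorescence (485/531 nm) after Ub-CHOP2 cleavage activates the enterokinase reporter on its substrate; USP2 core 10nM, Ub-CHOP2 and substrate 25nM each, 30min compound preincubation then 60min RT; data normalized to NEM, curves fitted.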
Eya2 inh: qHTS Assay for Inhibitors of the Phosphatase Activity of Eya2. Potency, µM (doses to about 76.9 µM), inactives show at the highest dose activity, negative = inhibition, usual class: inhibitors. 330,000 compounds, 0.006% hits. recombinant Eya2, OMFP fluorescence dephosphorylation (OMFP is methylfluorescein phosphate). Protein phosphatase EYA2 (Homo sapiens), O00167; further: potency means the concentration at half of the fitted maximal effect
Target sequence (O00167 whole entry, looked up): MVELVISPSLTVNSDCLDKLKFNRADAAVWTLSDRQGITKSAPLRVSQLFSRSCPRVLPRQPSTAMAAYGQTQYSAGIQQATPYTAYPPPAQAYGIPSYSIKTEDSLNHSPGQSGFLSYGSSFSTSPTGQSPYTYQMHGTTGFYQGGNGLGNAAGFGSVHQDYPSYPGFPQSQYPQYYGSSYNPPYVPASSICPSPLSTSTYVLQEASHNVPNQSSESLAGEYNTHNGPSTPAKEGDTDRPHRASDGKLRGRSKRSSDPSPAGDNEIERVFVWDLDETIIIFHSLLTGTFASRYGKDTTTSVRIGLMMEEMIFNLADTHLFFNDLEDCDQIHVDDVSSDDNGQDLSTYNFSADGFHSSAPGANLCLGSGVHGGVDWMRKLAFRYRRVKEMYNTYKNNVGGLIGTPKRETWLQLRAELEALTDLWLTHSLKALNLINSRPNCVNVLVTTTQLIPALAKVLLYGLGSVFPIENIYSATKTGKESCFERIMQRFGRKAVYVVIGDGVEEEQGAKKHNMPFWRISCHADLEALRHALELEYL
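Eya2 (0.2 uM) preincubated 10 min at ambient with compound, then OMFP substrate added at 50 uM; 10 min reaction in 50 mM HEPES pH 7.5, 50 mM NaCl, 5 uM MgCl2, 0.05% BSA, 1 mM DTT. Fluorescence read at Ex 485/Em 525 nm.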
FBPA coupling cs: qHTS Assay for Inhibitors of Fructose-1,6-bisphosphate Aldolase from Giardia Lamblia: Coupling assay counterscreen | coupling enzyme system counterscreen, AmpLite Red fluorescence | activity change, negative = inhibition, % at 58.2 µM, hits read low | 290,000 compounds, 0.67% hits | AID 2472, 2010; in the data active means activity change below about -30%
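First, compound is pin-transferred into glyceraldehyde-3-phosphate coupling-enzyme reagent at 57.5 uM final and held 10 min at RT. Next, substrate, coupling system and AmpLite Red are added. After 20 min RT, fluorescence (525/598 nm) is read.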
GALK inh: qHTS Assay for Inhibitors of Human Galactokinase (GALK); P51570; Purified GALK, Kinase-Glo residual ATP luminescence; Potency, µM (series often up to 57.5 µM), inactives show at the highest dose activity change, negative = inhibition, usual class: inhibitors; 270,000 compounds, 0.007% hits; AID 1868, 2009; further: potency means the concentration at half of the fitted maximal effect
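ATP-depletion format; final 35 uM ATP, 100 uM D-galactose, 5 nM enzyme; pH 8.0 HEPES/Mg2+ buffer; 60 min RT; luminescence read 10 min after detection reagent.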
PI4K2A block: qHTS for small molecular inhibitors of PI4K2A; 420,000 compounds, 0.13% hits; purified PI4K2A, ADP-Glo luminescence, 1 h; stronger effect = lower value; Phosphatidylinositol 4-kinase type 2-alpha (Homo sapiens), Q9BTU6; activity change, negative = inhibition, % at 76.9 µM; in the data active means activity change below about -50%; inconclusive means mostly about -30% to -49%;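 further: -100% = wells without enzyme as full effect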
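Compounds are screened against recombinant PI4K2A using PI as substrate and ATP, the latter dispensed at 300 microM. Reactions run one hour at ambient temperature before ADP-Glo detection; full inhibition defined by wells lacking enzyme.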
* hit, by the source's call; u = inconclusive; x = no result given; ! = not confirmed by another sample; [ ] = dose if it differs, or a comment. Unless noted, the call rests on the fitted dose curve; in most records, active means well fitted curve in the direction sought with a large enough effect; inconclusive means small, poorly fitted or top-dose-only effect, or another doubt; inactive means no such curve, though single readings can be large; an effect the other way counts as inactive or inconclusive. Unless noted, on the % scale 0 is the no-effect control and ±100 the full control effect.

SMILES | USP1 inh | USP2a inh | Eya2 inh | FBPA coupling cs | GALK inh | PI4K2A block
CCOC(=O)C1=C(C)OC2(O)c3ccccc3C(=O)C12O (centres undefined) | 13µM* | 1% | 3% | -23 | u | -52*
Cc1ccc(S(=O)(=O)/N=C2\C=C(NS(=O)(=O)c3ccccc3)C(=O)c3ccccc32)cc1 | 18µM* | x | x | x | x | u
O=C(Nc1nc2c(s1)CN(Cc1ccccc1)CC2)c1cccc(S(=O)(=O)N2CCc3ccccc32)c1 | 28µM* | u | 23% | x | 2% | 0
COc1ccc(S(=O)(=O)Nc2cc(Sc3ncn[nH]3)c(O)c3ccccc23)cc1 | x | 4% | 7% | -58* | -1% | x
Cc1nc2ccccc2c(=O)n1/N=C/c1ccc(O)c(O)c1O | -16% | -24% | -3% | -45* | 0% | -30
COc1cc(/C=N\Nc2cc(=O)n(C)c(=O)n2C)ccc1O | -19% | 0% | -3% | -5 | -1% | -19
O=C(O)c1ccc2c(c1)[C@@H]1C=CC[C@@H]1[C@H](c1ccccn1)N2 | 32µM* | x | x | x | x | -26
Cc1ccccc1C(=O)NC1CCCCN(C(C)C)C1=O (centres undefined) | x | x | x | x | x | -4
C/C(CCN1CCCc2nc(C)c(C)cc21)=N\O[C@@H](C)c1cn([C@@H]2COC[C@@H]2O)nn1 | x | x | x | 0 | x | x
N/C(=N\OC(=O)c1ccccc1Cl)c1ccccn1 | -5% | 2% | -4% | 0 | 23% | -51*
COc1ccc(C2C(C(=O)/C=C/c3ccco3)=C(O)C(=O)N2CCN2CCOCC2)cc1 (centres undefined) | -9% | 2% | 10% | -24 | -2% | -2
COc1cccc(CNC(=O)CCc2c(C)nn(-c3ccc(N4CCCC4)nn3)c2C)c1 | -16% | x | x | x | x | 3
CC(C)CS(=O)(=O)c1oc(-c2ccc(F)cc2)nc1S(=O)(=O)c1ccccc1 | -26% | x | x | x | x | 57
CC(C)NC(=O)c1cnc2sc(N3CCCCCC3)nn2c1=O | -1% | x | x | x | x | -5
CCOC(=O)c1ccc(NC2=CC(=O)C(=O)c3ccccc32)cc1 | 7.9µM* | 0% | -3% | x | -3% | -25
CC1=C(C(=O)Nc2ccc(F)cc2F)C2(CCCCCC2)OC1=O | -31% | x | x | x | x | -5
CCOC(=O)c1nn(-c2ccc(OC)cc2)c(=O)c2c(N)scc12 | u | 0% | -8% | -53* | 1% | -27
O=C(Nc1nc(-c2ccco2)c(-c2ccco2)s1)C1CC(=O)N(c2ccc3c(c2)OCCO3)C1 (centres undefined) | -25% | u | -18% | -10 | 0% | -56*
Cc1cc(C)c(S(=O)(=O)Nc2cc(SCC(=O)O)c(O)c3ccccc23)cc1C | u | 4% | 16% | -53* | 0% | u
CCc1cccc2c(CCO)c[nH]c12 | x | x | x | x | x | -1
O=C(Nc1ccc(F)cc1)Nc1ccc(N2CCOCC2)c2nonc12 | -4% | -4% | 1% | -10 | -3% | -59*
O=C(NCCCn1ccnc1)c1noc2c1CCc1ccccc1-2 | -23% | 1% | -4% | -44* | 1% | -7
COc1cc(/C=C(\C#N)C(=O)NCCc2ccccc2)cc(OC)c1O | -24% | 5% | -11% | -3 | 3% | 2
CCOc1ccccc1C1CC(=O)NC(SCC)=C1C#N (centres undefined) | -5% | 2% | -9% | 2 | 0% | 2
CN(C)CCN(Cc1ccsc1)c1ccccn1 | x | x | x | x | x | 0
SMILES | USP1 inh | USP2a inh | Eya2 inh | FBPA coupling cs | GALK inh | PI4K2A block
CC[n+]1c(/C=C/C=C/N(C(C)=O)c2ccccc2)sc2ccccc21 | 32µM* | 5% | 14% | -6 | -2% | -23
C=CCOC(=O)C(C(C)=O)C(NC(=O)OC)c1cccc(C)c1 (centres undefined) | x | x | x | -1 | x | x
CO[C@@H]1COC(=O)[C@H](CCSC)NC(=O)C/C=C\[C@@H](C)COC(=O)[C@@H]2CCCN2C(=O)C/C=C\[C@H]1C | x | x | x | 0 | x | x
O=C(NCc1ccco1)Nc1ccc(Br)cc1 | -1% | 5% | -3% | -1 | -1% | 1
CN1CCc2nc(SCC(=O)Nc3cccc(F)c3)c(C#N)c(-c3cccs3)c2C1 | u | 26% | -5% | -10 | 0% | -13
CC(=O)C1=C(C)OC(N)=C(C#N)C1c1cccc2ccccc12 (centres undefined) | -15% | 0% | 1% | -34* | 4% | -1
O=C1C=C(N2CCCCC2)c2ccccc2C1=O | 7.9µM* | x | x | x | x | u
O=C(O)/C=C/c1ccc(O)c(O)c1 | -24% | -1% | 2% | -30*! | -1% | -2
CCOc1ccccc1C(=O)NC1CC2CCCC(C1)N2C1CC1 (centres undefined) | -13% | 10µM* | 18% | 4 | 0% | -3
C#CCOCCOCCOCCNc1nc(N2CCN(C(=O)[C@H](CCCCN)n3cc([C@@H](N)CC(C)C)nn3)CC2)nc(N2CCN(C(=O)[C@H](Cc3cc4ccccc4[nH]3)n3cc([C@@H](N)CC(C)C)nn3)CC2)n1 | x | x | x | x | x | -10
O=C(N/N=C/c1ccc(N2CCOCC2)o1)c1cccc([N+](=O)[O-])c1 | -8% | 1% | 0% | -44* | x | -5
CCOc1ccc(NC(=O)/C(C#N)=C\c2ccc(N3CCCC3)c(C)c2)cc1 | 22µM* | x | x | x | x | 3
Cc1ccc(SCC(=O)Nc2ccc(C(=O)Nc3ccc(O)cc3)cc2)cc1 | -15% | 11µM* | -12% | 9 | 1% | 0
N/C(=N\O)c1cn(Cc2ccccc2Cl)c2ccccc12 | -15% | 3% | 8% | -1 | 4% | 8
Cc1c(C(=O)Oc2ccc(-c3cnc4ccccc4n3)cc2)cccc1[N+](=O)[O-] | -12% | -1% | 4% | 4 | 1% | 6
CCCCOCCCNC(=O)C[C@H]1C[C@@]2(C(=O)OC)C(=C[C@H](C(C)(C)C)O[C@@H]2C)N(Cc2cccc3ccccc23)C1=O | x | x | x | x | x | 2
CN(C)[C@@H](CCOc1cccc2ccccc12)c1ccccc1 | x | x | x | x | x | -2
COc1c(O)cc2c(c1O)[C@@H]1O[C@H](CO)[C@@H](O)[C@H](O)[C@H]1OC2=O | -3% | 1% | 7% | -1 | -1% | -4
COc1ccc(COC(=O)N/N=C2/C[C@@H](O)[C@@H](O)[C@@H]3[C@@H]4C(=O)N(C[C@@H]5CCCO5)C(=O)[C@H]4CC[C@@H]23)cc1 | x | x | x | -1 | x | x

Screening results as filed in PubChem BioAssay.
